Measured values: the antibiotic and cytotoxicity screens of Wong et al. (2023)
The campaign covered roughly 39,000 compounds. About 3,300 (8.5%) were called active. The full list was thinned out, with actives kept by preference.

These compounds were tested on HepG2 (assay: cytotoxicity call (relative viability < 0.9)). Conditions: 10 µM.
In the case of `C[C@@H]1CCCCO[C@H](CN(C)S(=O)(=O)c2cccs2)[C@@H](C)CN([C@H](C)CO)C(=O)c2cc(NC(=O)Cc3ccccc3)ccc2O1`, the cytotoxicity call is reported as “inactive”. With `C[C@@H]1CN([C@H](C)CO)C(=O)c2cc(NS(=O)(=O)c3ccc(F)cc3)ccc2O[C@H]1CN(C)S(=O)(=O)c1ccccc1` the cytotoxicity call was “inactive”. `Cc1ccc(S(=O)(=O)N(C)C[C@H]2Oc3ccc(NS(C)(=O)=O)cc3CC(=O)N([C@@H](C)CO)C[C@H]2C)cc1` was tested, and the cytotoxicity call was “inactive”. In the case of `Cc1noc(C)c1S(=O)(=O)N(C)C[C@@H]1OCCCC[C@@H](C)Oc2ccc(NC(=O)Nc3ccc(F)cc3)cc2C(=O)N([C@H](C)CO)C[C@@H]1C`, the cytotoxicity call is reported as “inactive”. With `C[C@@H]1CN([C@H](C)CO)C(=O)c2cc(NC(=O)Cc3cn(C)c4ccccc34)ccc2O[C@@H]1CN(C)S(C)(=O)=O` the cytotoxicity call was “inactive”. For `C[C@@H]1CN([C@H](C)CO)C(=O)c2c(c3ccccc3n2C)-c2ccccc2CO[C@@H]1CN(C)Cc1ccc(-c2ccccc2)cc1`, the cytotoxicity call was “inactive”. For `N#Cc1c(Oc2ccc(F)c(NC(=O)Cc3cccc(C(F)(F)F)c3)c2)ccc2nc(NC(=O)C3CC3)sc12`, the cytotoxicity call was “active”. With `C[C@@H]1CN([C@H](C)CO)C(=O)c2cccc(NC(=O)Nc3ccc(F)cc3)c2O[C@H]1CN(C)Cc1ccc(C(F)(F)F)cc1` the cytotoxicity call was “inactive”. `CCCC(=O)Nc1ccc2c(c1)OC[C@@H](C)N(S(=O)(=O)c1cn(C)cn1)C[C@@H](C)[C@H](OC)CN(C)C2=O` was tested, and the cytotoxicity call was “inactive”. With `CC(C)(C)c1cc(CN)n[nH]1` the cytotoxicity call was “inactive”. For `C[C@H]1CN([C@@H](C)CO)C(=O)c2cccc(NS(=O)(=O)c3cn(C)cn3)c2O[C@@H]1CN(C)Cc1ccc(C(=O)O)cc1`, the cytotoxicity call was “inactive”. For `N#CCC(=O)N1CCSCC1`, the cytotoxicity call was “inactive”. For `C[C@@H]1CN([C@H](C)CO)C(=O)Cc2cc(NC(=O)Nc3ccc(C(F)(F)F)cc3)ccc2O[C@H]1CN(C)C(=O)Nc1ccccc1`, the cytotoxicity call was “inactive”. `C[C@@H]1CCCCO[C@@H](CN(C)Cc2ccc(Cl)c(Cl)c2)[C@H](C)CN([C@H](C)CO)C(=O)c2cc(NS(=O)(=O)c3ccccc3)ccc2O1` was tested, and the cytotoxicity call was “active”. In the case of `COC(=O)[C@@H]1[C@@H](c2ccc(OC)cc2)[C@H](C(=O)OC)S(=O)(=O)CS1(=O)=O`, the cytotoxicity call is reported as “active”. `O=C(O)CCc1nc2ccccc2[nH]1` was tested, and the cytotoxicity call was “inactive”. For `C[C@H](CO)N1C[C@H](C)[C@H](CN(C)C(=O)Nc2ccc3c(c2)OCO3)Oc2c(NC(=O)c3ccncc3)cccc2C1=O`, the cytotoxicity call was “inactive”. In the case of `COc1ccc(S(=O)(=O)Nc2ccc3c(c2)CC(=O)N([C@H](C)CO)C[C@H](C)[C@H](CN(C)S(=O)(=O)c2ccc(C)cc2)O3)cc1`, the cytotoxicity call is reported as “inactive”. In the case of `CC(C)NC(=O)N(C)C[C@H]1OCCCC[C@@H](C)Oc2ccc(NC(=O)Nc3ccc(F)cc3)cc2C(=O)N([C@@H](C)CO)C[C@H]1C`, the cytotoxicity call is reported as “inactive”. With `COc1cc2c3cc1Oc1cc(ccc1O)C[C@@H]1c4c(cc(OC)c(O)c4Oc4ccc(cc4)C[C@@H]3N(C)CC2)CC[N+]1(C)C` the cytotoxicity call was “inactive”. In the case of `COc1ccc(NC(=O)Nc2ccc3c(c2)C(=O)N([C@@H](C)CO)C[C@H](C)[C@H](CN(C)S(=O)(=O)c2ccc(C)cc2)OCCCC[C@H](C)O3)cc1`, the cytotoxicity call is reported as “active”. `Cc1cc(=O)oc2cc(O[C@H]3O[C@@H](CO)[C@@H](O)[C@@H](O)[C@@H]3O)ccc12` was tested, and the cytotoxicity call was “inactive”. `O=C(CCCCCNC(=O)OCc1ccc(CO[C@H]2C[C@@H](c3ccc(C(F)(F)F)cc3)C=C(C(=O)N3CCN(Cc4ccccc4)CC3)O2)cc1)NO` was tested, and the cytotoxicity call was “inactive”. `CCNC(=O)C[C@H]1CC[C@@H]2[C@H](COC[C@@H](O)CN2C(=O)Nc2c(C)noc2C)O1` was tested, and the cytotoxicity call was “inactive”. In the case of `C[C@@H]1CN([C@@H](C)CO)C(=O)Cc2cc(NC(=O)Nc3ccc(C(F)(F)F)cc3)ccc2O[C@@H]1CN(C)C(=O)Nc1ccc2c(c1)OCO2`, the cytotoxicity call is reported as “active”. For `C[C@@H]1CCCCO[C@H](CN(C)Cc2ccc(Cl)c(Cl)c2)[C@@H](C)CN([C@H](C)CO)C(=O)c2cc(NC(=O)c3ccccc3)ccc2O1`, the cytotoxicity call was “inactive”. With `CN(C)CCCNC(=O)C[C@@H]1CC[C@@H]2[C@H](COc3ccc(NC(=O)c4ccccc4F)cc3C(=O)N2C)O1` the cytotoxicity call was “inactive”. In the case of `C[C@@H]1CN([C@@H](C)CO)S(=O)(=O)c2ccc(C#Cc3ccncc3)cc2O[C@@H]1CN(C)S(=O)(=O)c1ccccc1`, the cytotoxicity call is reported as “active”. For `COc1ccccc1-c1cnc2c(c1)C(=O)N([C@H](C)CO)C[C@H](C)[C@H](CN(C)C(=O)c1cccnc1)O2`, the cytotoxicity call was “inactive”. In the case of `C[C@@H]1CCCCO[C@H](CN(C)Cc2ccccc2)[C@H](C)CN([C@H](C)CO)C(=O)c2cc(NS(=O)(=O)c3ccc(Cl)cc3)ccc2O1`, the cytotoxicity call is reported as “active”. `C[C@@H]1CN([C@H](C)CO)C(=O)Cc2cc(NC(=O)C3CCCCC3)ccc2O[C@H]1CN(C)S(=O)(=O)c1cn(C)cn1` was tested, and the cytotoxicity call was “inactive”. In the case of `Cc1noc(C)c1NC(=O)Nc1ccc2c(c1)CC(=O)N([C@@H](C)CO)C[C@H](C)[C@@H](CN(C)S(C)(=O)=O)O2`, the cytotoxicity call is reported as “inactive”. With `CCCCCCCCCCCCCCCC(=O)OC[C@H](NC(=O)C(Cl)Cl)[C@H](O)c1ccc([N+](=O)[O-])cc1` the cytotoxicity call was “inactive”. In the case of `CCn1c(=O)c(-c2cc(NC(=O)Nc3ccccc3)c(F)cc2Br)cc2cnc(NC)cc21`, the cytotoxicity call is reported as “active”. `C[C@H]1CN([C@@H](C)CO)C(=O)c2cc(NC(=O)c3ccncc3)ccc2O[C@H]1CN(C)S(=O)(=O)c1ccccc1` was tested, and the cytotoxicity call was “inactive”. `C[C@H]1CN([C@@H](C)CO)C(=O)Cc2cc(NC(=O)Nc3ccc4c(c3)OCO4)ccc2O[C@H]1CN(C)Cc1ccc(Oc2ccccc2)cc1` was tested, and the cytotoxicity call was “inactive”. For `COc1ccc(NC(=O)Nc2ccc3c(c2)CC(=O)N([C@@H](C)CO)C[C@@H](C)[C@@H](CN(C)CC2CCCCC2)O3)cc1`, the cytotoxicity call was “inactive”. With `C[C@H]1CN([C@@H](C)CO)C(=O)c2cc(NC(=O)Nc3ccc(C(F)(F)F)cc3)ccc2O[C@H]1CN(C)Cc1ccc(C(F)(F)F)cc1` the cytotoxicity call was “inactive”. With `CC(=O)n1nc(-c2cccnc2)nc1N` the cytotoxicity call was “inactive”. For `CN(C)c1nc(N)nc(CSc2nnnn2C)n1`, the cytotoxicity call was “inactive”. For `C[C@@H]1CCCCO[C@@H](CN(C)Cc2ccccc2)[C@H](C)CN([C@@H](C)CO)C(=O)c2cc(NC(=O)NC3CCCCC3)ccc2O1`, the cytotoxicity call was “inactive”. `C[C@H](CO)N1C[C@H](C)[C@H](CN(C)C)OCCCC[C@H](C)Oc2ccc(NC(=O)Nc3cccc4ccccc34)cc2C1=O` was tested, and the cytotoxicity call was “inactive”. `Nc1ccccc1C(=O)N1CCOCC1` was tested, and the cytotoxicity call was “inactive”. `Cc1cc(C)c(N(Cc2ccccc2)S(=O)(=O)c2ccc(OCCNC(=O)c3cc4ccccc4o3)cc2)c(C(=O)NO)c1` was tested, and the cytotoxicity call was “active”. `CC(O)C1C(=O)N2C(C(=O)O)=C(SC3CNC(C(=O)N(C)C)C3)C(C)C12` (stereo unspecified) was tested, and the cytotoxicity call was “inactive”. `CNC[C@H](O)c1ccc(O)c(O)c1` was tested, and the cytotoxicity call was “inactive”. `COc1ccc(CN(C)C[C@@H]2OCCCC[C@H](C)Oc3ccc(NC(=O)Nc4ccc5c(c4)OCO5)cc3C(=O)N([C@@H](C)CO)C[C@H]2C)cc1` was tested, and the cytotoxicity call was “inactive”. With `C[C@@H]1CN([C@H](C)CO)C(=O)c2cc(NC(=O)NC3CCCCC3)ccc2O[C@@H]1CN(C)Cc1ccc(Oc2ccccc2)cc1` the cytotoxicity call was “active”. With `COc1ccc(CNC(=O)C[C@H]2CC[C@H]3[C@@H](COc4ccc(NC(=O)C5CC5)cc4C(=O)N3C)O2)cc1` the cytotoxicity call was “inactive”. `C[C@@H]1CCCCO[C@@H](CN(C)Cc2ccc(C(=O)O)cc2)[C@H](C)CN([C@H](C)CO)C(=O)c2cc(NC(=O)Nc3ccc(C(F)(F)F)cc3)ccc2O1` was tested, and the cytotoxicity call was “inactive”. For `Cc1ccc(S(=O)(=O)N[C@@H](Cc2ccccc2)C(=O)NCCn2cc(C(=O)NO)nn2)cc1`, the cytotoxicity call was “inactive”. With `COc1ccc(CN(C)C[C@@H]2OCCCC[C@H](C)Oc3ccc(NC(=O)Nc4ccc(F)cc4)cc3C(=O)N([C@H](C)CO)C[C@H]2C)cc1` the cytotoxicity call was “inactive”. With `Cc1ccc(S(=O)(=O)N(C)C[C@@H]2Oc3c(NC(=O)Nc4ccc(C(F)(F)F)cc4)cccc3C(=O)N([C@H](C)CO)C[C@H]2C)cc1` the cytotoxicity call was “inactive”. `C[C@@H]1CN([C@@H](C)CO)C(=O)c2cc(NC(=O)Nc3ccc(C(F)(F)F)cc3)ccc2O[C@@H]1CN(C)C(=O)Nc1ccccc1` was tested, and the cytotoxicity call was “inactive”. For `CCS(=O)(=O)Nc1ccc2c(c1)C(=O)N(C)[C@@H]1CC[C@@H](CC(=O)NCCOC)O[C@@H]1CO2`, the cytotoxicity call was “inactive”. With `COc1ccc(NC(=O)N(C)C[C@@H]2OCCCC[C@@H](C)Oc3ccc(NC(=O)NC4CCCCC4)cc3C(=O)N([C@@H](C)CO)C[C@@H]2C)cc1` the cytotoxicity call was “inactive”. In the case of `CC(=O)Oc1cc2c(c(C)c1OC(C)=O)CC=C1[C@@]2(C)CC[C@@]2(C)[C@H]3C[C@](C)(C(=O)O)CC[C@]3(C)CC[C@]12C`, the cytotoxicity call is reported as “active”. `C[C@@H]1CN([C@H](C)CO)C(=O)Cc2cc(NC(=O)CCN3CCOCC3)ccc2O[C@@H]1CN(C)Cc1ccc(C(=O)O)cc1` was tested, and the cytotoxicity call was “inactive”. `O=C1CN(S(=O)(=O)Cc2ccccc2)C[C@@H]2[C@@H](c3ccc(C#Cc4ccc(F)cc4)cc3)[C@H](CO)N12` was tested, and the cytotoxicity call was “active”. With `COc1ccc(S(=O)(=O)Nc2cccc3c2O[C@@H](CN(C)S(=O)(=O)c2ccc(F)cc2)[C@H](C)CN([C@@H](C)CO)C3=O)cc1` the cytotoxicity call was “inactive”. With `C[C@H](O)[C@H](O)[C@@H](O)[C@@H](O)/C=N/NC(=O)c1cccc(C(=O)NO)c1` the cytotoxicity call was “inactive”.
